Experimental data taken from PubChem BioAssay (EPA / NIEHS).
Values joined by “and” are separate entries in the source; they are usually repeats but may differ in a detail not shown here. Equal values may be shown once. More than one record can exist for a structure, and the calls need not agree. Active and inactive are the calls of the source. Rule for the calls: active = hit-call score of the fitted dose curve at least 0.9, where 1 is the maximum; inactive = score below 0.9.

read-out: TIMP metallopeptidase inhibitor 2 (TIMP2), TIMP2 (gene 7077); test: BSK_KF3CT_TIMP2: BioMAP Diversity Plus: KF3CT Assay for TIMP metallopeptidase inhibitor 2 (TIMP2) Biomarker Activity (AID 2283071); details: primary human keratinocytes with fibroblasts; actives raise or lower the signal
How it was run: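 Cells: human keratinocytes co-cultured with foreskin fibroblasts. Treat with chemical, 24 h. Measure TIMP-2 by ELISA; fit curves bidirectionally vs DMSO baseline.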

| Structure (SMILES) | AC50 | outcome |
| --- | --- | --- |
| C=CC(=O)OCC(Br)CBr (configuration not stated) | 32 µM (active) |  |
| O=C(Nc1ccccc1SSc1ccccc1NC(=O)c1ccccc1)c1ccccc1 |  | inactive |
| CCOc1nc(F)cc2nc(S(=O)(=O)Nc3c(Cl)cccc3C(=O)OC)nn12 |  | inactive |
| N#[N+]c1ccc2c(S(=O)(=O)[O-])cccc2c1O |  | inactive |
| COCc1c(C(C)C)nc(C(C)C)c(/C=C/[C@@H](O)C[C@@H](O)CC(=O)O)c1-c1ccc(F)cc1 |  | inactive |
| CCCCC(CC)COC(=O)c1ccccc1O (configuration not stated) |  | inactive |
| O=C1CCCN1CCO |  | inactive |
| CC1OC1C1CCC2(C)OC2C1 (configuration not stated) |  | inactive |
| CCO[Si](C)(OCC)OCC |  | inactive |
| C=CCOCC(O)CCl (configuration not stated) |  | inactive |
| C#CC1(O)CC[C@H]2[C@@H]3CCC4=CCCC[C@@H]4[C@H]3CC[C@@]21C (some centres not stated) | 20 µM (active) |  |
| O=C(Cl)c1cc(C(=O)Cl)cc(C(=O)Cl)c1 | 25.2 µM (active) |  |
| CCCCCCCCCCCCCCCC[N+](C)(C)CC | 2.15 µM (active) |  |
| CN1C(=O)N(C)C(O)C1O (configuration not stated) |  | inactive |
| CCCCNc1ccc(NCCCC)c2c1C(=O)c1ccccc1C2=O |  | inactive |
| C=C[Si](OC(C)=O)(OC(C)=O)OC(C)=O |  | inactive |
| Nc1ccc(N)c(Cl)c1 |  | inactive |
| O=Nc1ccc(O)cc1 |  | inactive |

| Structure (SMILES) | AC50 | outcome |
| --- | --- | --- |
| C=CCOc1c(Br)cc(Br)cc1Br | 11.4 µM (active) |  |
| CCCCCCCCc1ccc(Nc2ccc(CCCCCCCC)cc2)cc1 |  | inactive |
| CCCCC/C=C\C/C=C\CCCCCCCC(=O)OC | 30 µM (active) |  |
| C=CC=CC=CCCCCC |  | inactive |
| CC(C)(c1cc(Br)c(OCCO)c(Br)c1)c1cc(Br)c(OCCO)c(Br)c1 | 16.2 µM (active) |  |
| O=C(c1ccc(O)cc1)c1ccc(O)cc1O |  | inactive |
| CCCCC(CC)COCC1CO1 (configuration not stated) |  | inactive |
| O=c1c2ccccc2oc2ccccc12 |  | inactive |
| S=C(NC1CCCCC1)NC1CCCCC1 |  | inactive |
| CCOC(=O)c1ccccc1C(=C1C=C(Br)C(=O)C(Br)=C1)c1cc(Br)c(O)c(Br)c1 | 3.46 µM (active) and 3.44 µM (active) |  |
| CO[Si](OC)(OC)c1ccccc1 |  | inactive |
| CC(C)C(=O)C(C)C |  | inactive |
| COc1ccc2nc(N)sc2c1 |  | inactive |
| c1ccc2c(c1)ccc1cc3c(ccc4ccccc43)cc12 | 3.59 µM (active) | inactive |
| c1ccc2c(c1)ccc1ncccc12 |  | inactive |
| C/C=C\C/C=C/CCCCCCCCOC(C)=O | 20 µM (active) |  |
| c1ccc(-c2ccccn2)nc1 |  | inactive |
| CCO[Si](CCCN=C=O)(OCC)OCC |  | inactive |
